Laboratory results published in PubChem BioAssay AID493056 (National Center for Advancing Translational Sciences (NCATS), 2011).
The campaign covered roughly 360,000 compounds. About 2,400 (0.67%) were called active. Cut-off read from the data, not from the text of the source: active = enhancement above about 30%; inactive = the rest. The sample as a whole holds a higher share of actives than the screen did.

Target: Thyrotropin-releasing hormone receptor (Homo sapiens) (UniProt P34981)
Experiment: qHTS for Small Molecule Agonists and Allosteric Enhancers of Human TRH Receptor: Primary Screen for Enhancers; note: 0% is about no effect
Conditions: TRHR cells, fluo-8 calcium fluorescence, EC20 TRH enhancement; at 2 µM; hits give high values
Source text: NIH Chemical Genomics Center [NCGC] NIH Molecular Libraries Probe Centers Network [MLPCN] MLPCN Grant: MH089816-01 Assay Submitter (PI): Marvin Gershengorn This project aims to identify small drug-like molecules that activate (agonists) the thyrotropin releasing hormone (TRH) receptor (TRHR) or enhance its TRH-stimulated activity (allosteric enhancers). TRHR, a drug-accessible cell surface receptor expressed in specific brain regions, and its ligand TRH have been implicated in several central nervous system disorders, including depression and anxiety. Small molecule TRHR agonists or allosteric enhancers that are metabolically stable and able to cross the blood-brain barrier might serve as probes to elucidate the roles of brain TRH receptors in animal models, and might be valuable as lead compounds for the development of drugs to treat patients with central nervous system disorders. Upon TRHR-Gq activation in TRHR cells, intracellular calcium is released from stores in the endoplasmic reticulum. […] This primary screen measures compound-induced enhancement of an EC20 stimulation of the receptor by its native ligand.
For the HTS assay freshly prepared cells are plated at a density of 2000/well in 3 ul of complete DMEM medium containing 10% serum in 1536-well plates and cultured over night at 37 C in a humidified incubator with 5% CO2. The next day, 2 ul of a no wash calcium dye (ABD Bioquest) was added to the cells and plates were incubated at room temperature for 1 hour. For the assay, assay plates were loaded into the FDSS kinetic plate reader. A 10 cycle (1 second/cycle) baseline measurement is taken and then the FDSS online 1536 pintool delivers 23 nl of compound library (as well as TRH controls) to the plate. The plate is measured for kinetically at 1 cycle/sec for 180 seconds and is considered to be the agonist portion of the assay (eg, compounds which activate a positive calcium response during this portion are flagged as potential agonists). Following the 180 second read, 1 ul of either an EC20 (positive modulation assay) is delivered by an onboard pipette head. Measurements are taken kinetically for an additional 180 seconds. TRHR FDSS Screening Protocol 1. Reagent, 3 uL 2000 cells/well 1536 TC treated Black plate in media containing 10% FCS 2. Time, 18 hours, 33.5C 5% CO2 (cells grown at 37C) 3. Reagent, 2 uL ABD fluo-8 Ca dye 4. Time, 30 min-1.5hrs hours, Room temp (6 plates/batch) 5. Detector, EX 480/EM 530C, FDSS 10 cycles baseline (1sec/cycle) 6. Compound, 23 nL of stock solution from library 7. Detector, EX 480/EM 530C, FDSS 230 cycles (1sec/cycle) Agonist mode 8. Compound, 1 ul EC20 of TRH made up in HEPES HBSS, 10 nM final 9. Detector, EX 480/EM 530C, FDSS 100 cycles (1sec/cycle) Potentiator mode

Sequence of Thyrotropin-releasing hormone receptor (Homo sapiens) (P34981 whole entry, looked up): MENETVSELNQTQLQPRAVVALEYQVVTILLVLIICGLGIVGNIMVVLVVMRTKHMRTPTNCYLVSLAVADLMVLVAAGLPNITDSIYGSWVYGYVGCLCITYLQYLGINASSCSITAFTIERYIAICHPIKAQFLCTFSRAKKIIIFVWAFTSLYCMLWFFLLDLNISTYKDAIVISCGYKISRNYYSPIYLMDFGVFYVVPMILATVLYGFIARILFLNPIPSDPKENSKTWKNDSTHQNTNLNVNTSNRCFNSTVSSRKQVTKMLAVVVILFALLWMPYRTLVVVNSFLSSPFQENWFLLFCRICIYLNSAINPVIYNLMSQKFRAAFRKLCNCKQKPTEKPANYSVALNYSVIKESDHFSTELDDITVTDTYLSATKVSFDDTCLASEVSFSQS

**Q.** With `CCC/C(=N\O)c1c[nH]c2ccccc12` as the molecule, how does the enhancement read?
**A.** -0.263% (inactive)

**Q.** `Cc1ccc(-c2nc3ccccc3c(=O)n2-c2ccc(Br)cn2)cc1` was tested. Which enhancement did it give?
**A.** 3.56% (inactive)

**Q.** With `C[N+]1(C)CCOC(O)(c2ccc(-c3ccc(C4(O)C[N+](C)(C)CCO4)cc3)cc2)C1` (stereo not given) as the molecule, how does the enhancement read?
**A.** 36.7% (active)

**Q.** How did the enhancement turn out when `CCOP(=S)(OCC)C(O)CCCCCn1c(=O)c(F)cn(C2CCCO2)c1=O` (stereo not given) was run?
**A.** 31.8% (active)

**Q.** For `CC(C)N(CC#CCC1(O)c2ccccc2-c2ccccc21)C(C)C`, which enhancement is on record?
**A.** -0.877% (inactive)

**Q.** Which enhancement does the source give for `Cc1cccc(Cn2cccc(C(=O)Nc3ccc4c(c3)OCCO4)c2=O)c1` here?
**A.** -1% (inactive)

**Q.** `O=C(OCCN1CCOCC1)C1(c2ccccc2)CCCC1` was tested. Which enhancement did it give?
**A.** -3.33% (inactive)

**Q.** `COc1ccc(CNCCc2c[nH]c3ccccc23)cc1OC` was tested. Which enhancement did it give?
**A.** 8.12% (inactive)

**Q.** With `CC(C)Oc1cccc(C(=O)C2CCCN(C3CCOCC3)C2)c1` (stereo not given) as the molecule, how does the enhancement read?
**A.** 5.95% (inactive)

**Q.** For `CCC(C)n1c(O)c(/C=N/Nc2nc3c(c(=O)n(C)c(=O)n3C)n2C)c(=O)[nH]c1=S` (stereo not given), which enhancement is on record?
**A.** -2.9% (inactive)

**Q.** Which enhancement does the source give for `C/C(CCc1c[nH]c2ccccc12)=N\O` here?
**A.** 30.5% (active)

**Q.** Which enhancement does the source give for `O=C(c1cc(S(=O)(=O)N2CCOCC2)ccc1F)N1CCC2(CC1)OCCO2` here?
**A.** 5.79% (inactive)

**Q.** How did the enhancement turn out when `CC(C)(C)c1ccc(OC(=O)N2CCCCC2)cc1` was run?
**A.** 2.54% (inactive)

**Q.** Which enhancement does the source give for `CC(C)c1ccc(OCC(=O)N2CCN(C)CC2)c(Br)c1` here?
**A.** -3.04% (inactive)

**Q.** With `Cc1ccc(-n2c(/C=C/c3cccc(C(F)(F)F)c3)nc3ccccc3c2=O)cc1` as the molecule, how does the enhancement read?
**A.** -5.54% (inactive)
